The list is not random: actives were taken first. Their share in the collection is about 2.1%.
GalR3 antag – GalR3 antagonists in HEK293 cells, primary screen, cell-based, fluorescence readout; Galanin receptor type 3 (Homo sapiens), O60755; HEK293 GalR3-CNG cAMP membrane potential fluorescence; galR3 body fused to GalR1 C-terminus; inhibition, % at 3 µM; actives 0.44% (n = 360,000); AID 651719, 2012;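 active = inhibition above the screen-wide average plus 3 SD, cut at about 13% in these data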;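 also: forskolin and galanin both at EC90 stimulate the cells; cAMP rise reported by CNG channel membrane potential dye signal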
Target sequence (O60755 1-299 limits assumed): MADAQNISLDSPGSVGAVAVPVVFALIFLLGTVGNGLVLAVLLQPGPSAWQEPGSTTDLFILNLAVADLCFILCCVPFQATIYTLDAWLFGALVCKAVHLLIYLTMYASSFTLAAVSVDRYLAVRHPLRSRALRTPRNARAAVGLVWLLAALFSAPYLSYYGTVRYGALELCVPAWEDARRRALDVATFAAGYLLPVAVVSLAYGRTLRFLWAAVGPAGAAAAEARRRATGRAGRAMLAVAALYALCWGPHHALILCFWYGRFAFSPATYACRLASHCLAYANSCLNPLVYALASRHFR
COUP-TFII inh – NR2F2 transcriptional activity inhibitors, primary screen, cell-based, luciferase reporter, HEK293T, luminescence; COUP transcription factor 2 (Homo sapiens), P24468; HEK293T NGFI-A luciferase reporter; inhibition, % at 8.6 µM; AID 686940, 2013; actives 0.7% (n = 370,000);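 active = inhibition above a per-plate cutoff, mean inhibition of test wells between control levels plus 3 SD, cut at about 38% in these data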;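 also: cells cotransfected with COUP-TFII expression vector driving the NGFI-A reporter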
Target sequence (P24468 whole entry, looked up): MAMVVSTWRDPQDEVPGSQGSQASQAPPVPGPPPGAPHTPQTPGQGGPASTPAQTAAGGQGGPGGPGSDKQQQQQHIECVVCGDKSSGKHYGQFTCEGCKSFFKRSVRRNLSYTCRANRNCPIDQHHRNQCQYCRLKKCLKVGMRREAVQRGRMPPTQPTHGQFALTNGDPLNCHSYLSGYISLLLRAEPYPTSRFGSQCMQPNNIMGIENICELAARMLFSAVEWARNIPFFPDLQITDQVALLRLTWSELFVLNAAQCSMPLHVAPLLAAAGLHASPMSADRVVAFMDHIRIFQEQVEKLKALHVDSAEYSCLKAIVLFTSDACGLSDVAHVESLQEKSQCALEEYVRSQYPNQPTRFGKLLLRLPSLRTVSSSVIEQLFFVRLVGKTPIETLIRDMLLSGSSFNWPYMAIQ
Gli-Sufu antag – Gli-Sufu pathway antagonists, primary screen, luciferase luminescence, Sufu-KO-LIGHT cells, uHTS. actives 0.74% (n = 340,000). Sufu-KO-LIGHT fibroblasts, Gli luciferase reporter luminescence. inhibition, % at 5 µM;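 active = inhibition above about 55%, limit read from the data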
aDG glyco up – activators of alpha-DG glycosylation, primary screen, uHTS, Pro5-aDG cells, AlphaScreen. activation, % at 10 µM. actives 0.22% (n = 360,000). alpha-DG glycosylation AlphaScreen (IIH6); 0% Pro5, 100% B10-LARGE cell signal;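 active = activation of at least 8% versus controls, or a plate z-score of at least 8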;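 also: Pro5 are CHO cells carrying HIG-tagged alpha-DG that lacks glycosylation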
HIV Env fusion – inhibitors of HIV-1 Env-driven cell-cell fusion, primary screen, HeLa-JRFL effector, CEM21 target cells, luciferase; actives 1.1% (n = 360,000); inhibition, % at 12.3 µM;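 active = mean replicate inhibition score of at least 50 and every replicate individually at or above 50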
Of the large screens only hits and unclear results are named; the others gave an inactive call; ! = repeats disagree; [ ] = remark or other dose.

C[C@H](CO)N1C[C@H](C)[C@H](CN(C)S(=O)(=O)c2ccccc2)Oc2c(NC(=O)c3nc4ccccc4s3)cccc2C1=O	none (no result: GalR3 antag, COUP-TFII inh, Gli-Sufu antag, aDG glyco up)
C[C@@H]1CCCCO[C@H](CN(C)Cc2ccc(Cl)c(Cl)c2)[C@@H](C)CN([C@@H](C)CO)C(=O)c2cc(NS(=O)(=O)c3cn(C)cn3)ccc2O1	none (no result: GalR3 antag, COUP-TFII inh, Gli-Sufu antag, aDG glyco up)
CN(C)CC(=O)N[C@H]1CC[C@@H](CCn2cc(C3CCCCC3)nn2)O[C@@H]1CO	none (no result: GalR3 antag, COUP-TFII inh, Gli-Sufu antag, aDG glyco up)
CCC[C@@H](CN1CCC[C@H]1CN1C(N)=NC[C@@H]1Cc1ccccc1)N1C[C@@H]([C@H](C)CC)N(CCCC2CCCC2)C1=N	Gli-Sufu antag 61 (no result: GalR3 antag, COUP-TFII inh, HIV Env fusion)
COC(=O)Nc1nnc(COc2ccccc2)s1	none
OC(CN1CCN(c2cccc(Cl)c2)CC1)c1ccccc1 (stereo not given)	none
C[C@@H]1CCCCO[C@H](CN(C)C(=O)C2CCCCC2)[C@H](C)CN([C@@H](C)CO)C(=O)c2cc(NC(=O)NC3CCCCC3)ccc2O1	none (no result: GalR3 antag, COUP-TFII inh, Gli-Sufu antag, aDG glyco up)
Cc1ccc(S(=O)(=O)N(C)C[C@H]2Oc3ccc(NC(=O)Nc4ccc(C(F)(F)F)cc4)cc3CC(=O)N([C@@H](C)CO)C[C@H]2C)cc1	HIV Env fusion 94[16.7 µM] (no result: GalR3 antag, COUP-TFII inh, Gli-Sufu antag, aDG glyco up)
CCOCCCNC(=O)C(NC(=O)c1ccc(NC(C)=O)cc1)c1ccc(Cl)cc1 (stereo not given)	none (no result: HIV Env fusion)
COc1ccc(/C=C/c2c(-c3ccc(OC)cc3)oc3ccccc23)cc1	HIV Env fusion 56
COc1ccc(S(=O)(=O)Nc2ccc3c(c2)C(=O)N([C@H](C)CO)C[C@H](C)[C@H](CN(C)C(=O)Nc2ccccc2)OCCCC[C@H](C)O3)cc1	HIV Env fusion 60[16.7 µM] (no result: GalR3 antag, COUP-TFII inh, Gli-Sufu antag, aDG glyco up)
CN(C)CCCNC(=O)C[C@H]1C=C[C@@H](NS(=O)(=O)c2ccccc2)[C@H](CO)O1	none (no result: GalR3 antag, COUP-TFII inh, Gli-Sufu antag, aDG glyco up)
Cc1ccc(S(=O)(=O)N2CCN(S(=O)(=O)c3ccccc3)C2c2ccc(N(C)C)cc2)cc1 (stereo not given)	HIV Env fusion 53
C[C@H](CO)N1C[C@H](C)[C@@H](CN(C)C(=O)Nc2ccc(F)cc2)Oc2ccc(NC(=O)Cn3cnnn3)cc2CC1=O	none (no result: GalR3 antag, COUP-TFII inh, Gli-Sufu antag, aDG glyco up)
C/C(=C\C(=O)c1ccc(Br)cc1)NNC(=O)c1ccc(O)cc1	none
O=S(=O)(NCC1CCCO1)c1ccc(S(=O)(=O)N(Cc2ccccc2F)C2CCCCC2)cc1 (stereo not given)	HIV Env fusion 59
Cc1ccc(C2Oc3ccccc3C3=C2C(c2cccs2)n2ncnc2N3)cc1 (stereo not given)	HIV Env fusion 102
CCCOP(=O)(c1ccc(N(C)C)cc1)C(O)c1c(Cl)cccc1Cl (stereo not given)	HIV Env fusion 73
C[C@@H]1CN([C@@H](C)CO)C(=O)c2cc(NC(=O)Cc3ccccc3)ccc2O[C@@H](C)CCCCO[C@H]1CN(C)Cc1ccc(C(F)(F)F)cc1	HIV Env fusion 64[16.7 µM] (no result: GalR3 antag, COUP-TFII inh, Gli-Sufu antag, aDG glyco up)
CC(CNC(=S)Nc1cc(F)cc(F)c1)CSc1ccc(Cl)cc1 (stereo not given)	HIV Env fusion 78
C[C@@H]1CCCCO[C@H](CN(C)S(=O)(=O)c2ccc(F)cc2)[C@H](C)CN([C@@H](C)CO)C(=O)c2cc(N(C)C)ccc2O1	none (no result: GalR3 antag, COUP-TFII inh, Gli-Sufu antag, aDG glyco up)
Cc1cccc(CCN2C(N(C)C)=NC[C@@H]2Cc2ccccc2)c1	none
C[C@H]1CN([C@@H](C)CO)C(=O)c2cc(NC(=O)Nc3ccc(F)cc3)ccc2O[C@@H]1CN(C)Cc1ccncc1	none (no result: GalR3 antag, COUP-TFII inh, Gli-Sufu antag, aDG glyco up)
CC(C)CCOP(=O)(c1ccc(N(C)C)cc1)C(O)c1c(Cl)cccc1Cl (stereo not given)	HIV Env fusion 75
C[C@H](CO)N1C[C@H](C)[C@@H](CN(C)S(=O)(=O)c2ccc(F)cc2)Oc2ccc(NC(=O)Nc3ccc(C(F)(F)F)cc3)cc2CC1=O	HIV Env fusion 101[16.7 µM] (no result: GalR3 antag, COUP-TFII inh, Gli-Sufu antag, aDG glyco up)
CCNC(=O)C[C@H]1CC[C@@H]2[C@@H](COc3ccc(NC(=O)Cc4cccs4)cc3C(=O)N2C)O1	HIV Env fusion 65[16.7 µM] (no result: GalR3 antag, COUP-TFII inh, Gli-Sufu antag, aDG glyco up)
COc1cc(/C=N/N(CCO)C2=NS(=O)(=O)c3ccccc32)cc(OC)c1OC	none
Cc1ccc(NC(=O)c2cc3c(s2)CCC3)cc1S(=O)(=O)N1CCOCC1	HIV Env fusion 58
OCC1OC(n2cnc3c(/C=C(\O)c4ccccc4)ncnc32)C(O)C1O (stereo not given)	HIV Env fusion 55
Cc1ccc(-c2nnc(N3CCC(C)CC3)c3ccccc23)cc1	none
O=C(N/N=C/c1ccc([N+](=O)[O-])o1)C1CCCC1	none
C[C@H](CO)N1C[C@H](C)[C@H](CN(C)Cc2ccc(C(F)(F)F)cc2)OCCCC[C@H](C)Oc2ccc(NC(=O)Cc3ccccc3)cc2C1=O	HIV Env fusion 72[16.7 µM] (no result: GalR3 antag, COUP-TFII inh, Gli-Sufu antag, aDG glyco up)
C[C@@H]1CC[C@H]2C(=O)N3[C@@H](CC[C@@H](C)[C@@H]3c3ccc(Br)cc3)C(=O)N2[C@H]1c1ccc(Br)cc1	HIV Env fusion 77
C[C@@H]1CCCCO[C@@H](CN(C)C(=O)c2ccccc2)[C@@H](C)CN([C@@H](C)CO)C(=O)c2cc(NS(=O)(=O)c3ccc(Cl)cc3)ccc2O1	none (no result: GalR3 antag, COUP-TFII inh, Gli-Sufu antag, aDG glyco up)
C[C@@H]1CN([C@@H](C)CO)C(=O)Cc2cc(NC(=O)Nc3cccc4ccccc34)ccc2O[C@H]1CN(C)C(=O)Nc1ccc(F)cc1	none (no result: GalR3 antag, COUP-TFII inh, Gli-Sufu antag, aDG glyco up)
COc1ccc(S(=O)(=O)N2CCCCC2)cc1NC(=O)CCCOc1ccc(C)cc1	HIV Env fusion 71
COc1ccc(-c2n(CC(=O)OC3CC(C)CCC3C(C)C)c3ccccc3[n+]2C)cc1 (stereo not given)	Gli-Sufu antag 86
O=C(N(Cc1ccccc1)c1ccccn1)C12CC3CC(CC(C3)C1)C2	HIV Env fusion 122
C[C@@H]1CCCCO[C@H](CN(C)Cc2ccc(C(F)(F)F)cc2)[C@H](C)CN([C@H](C)CO)C(=O)c2cc(NC(=O)NC3CCCCC3)ccc2O1	none (no result: GalR3 antag, COUP-TFII inh, Gli-Sufu antag, aDG glyco up)
COc1ccc(S(=O)(=O)N2CCCCC2)cc1NC(=O)CN(Cc1ccco1)Cc1ccco1	HIV Env fusion 76
COCC(=O)N[C@H]1C=C[C@@H](CC(=O)N2CCCCC2)O[C@@H]1CO	none (no result: GalR3 antag, COUP-TFII inh, Gli-Sufu antag, aDG glyco up)
CCOC(=O)Nc1ccc2c(c1)N(C(=O)CN1CCN(CCO)CC1)c1ccccc1CC2	none
COc1ccc(NC(=O)Nc2ccc3c(c2)C(=O)N([C@@H](C)CO)C[C@@H](C)[C@@H](CN(C)C(=O)NC(C)C)O3)cc1	none (no result: GalR3 antag, COUP-TFII inh, Gli-Sufu antag, aDG glyco up)
O=S1(=O)CCN(c2ccccc2CC(c2c[nH]c3ccccc23)c2c[nH]c3ccccc23)CC1	HIV Env fusion 85
CC(C)(C)C1CCc2onc(C(=O)NCc3ccc(F)cc3)c2C1 (stereo not given)	HIV Env fusion 76
C[C@@H]1CN([C@H](C)CO)S(=O)(=O)c2ccc(-c3cccnc3)cc2O[C@H]1CN(C)Cc1ccncc1	none (no result: GalR3 antag, COUP-TFII inh, Gli-Sufu antag, aDG glyco up)
COc1cccc(NC(=O)C[C@@H]2CC[C@H]3[C@H](COc4ccc(NC(=O)C5CCCCC5)cc4C(=O)N3C)O2)c1	none (no result: GalR3 antag, COUP-TFII inh, Gli-Sufu antag, aDG glyco up)

High-throughput results (PubChem BioAssay)
